# The supplement of paper PMC12645437, “Orthogonal IMiD-Degron Pairs Induce Selective Protein Degradation in Cells” (ACS Chemical Biology, 2025)
# In all, about 8,300 sequences were measured (“log2 fold change of degron read counts, EGFP-low vs EGFP+ sorted cells (limma voom), compound-induced degradation”: median about -1.1, highest 2% from about 3.2 on). The sample as a whole holds a higher share of the highest values than the screen did.
# T1: CRBN, Q96SW2
# T1 chain: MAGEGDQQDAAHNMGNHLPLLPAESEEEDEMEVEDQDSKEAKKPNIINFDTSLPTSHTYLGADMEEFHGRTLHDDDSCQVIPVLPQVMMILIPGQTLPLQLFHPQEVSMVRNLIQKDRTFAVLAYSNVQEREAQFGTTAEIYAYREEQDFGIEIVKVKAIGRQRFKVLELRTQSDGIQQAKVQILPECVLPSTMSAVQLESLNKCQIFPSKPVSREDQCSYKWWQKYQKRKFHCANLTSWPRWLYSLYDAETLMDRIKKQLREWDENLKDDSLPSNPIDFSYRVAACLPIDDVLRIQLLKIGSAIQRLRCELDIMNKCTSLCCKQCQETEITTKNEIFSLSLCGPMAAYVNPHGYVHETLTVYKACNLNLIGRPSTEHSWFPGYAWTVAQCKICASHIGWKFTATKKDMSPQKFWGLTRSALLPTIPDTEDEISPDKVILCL
# Target: T1, CRBN, Q96SW2
# Assay: log2 fold change of degron read counts, EGFP-low vs EGFP+ sorted cells (limma voom), compound-induced degradation; higher = more compound-induced degradation of the degron-EGFP fusion; degrons are variants of IKZF1/3 zinc finger 2; compound dose not given here
# Conditions: Jurkat, 18 h
# [1] = compound: compound 19 (5-tert-butyl-thalidomide)
# [2] = compound: compound 22 (5-morpholino-thalidomide)
# [3] = compound: compound 33 (diphenyl IMiD analogue)
# 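Note: pooled lentiviral library of zinc finger degron-EGFP fusions in mCherry-positive Jurkat cells, FACS-sorted after compound exposure, with degron abundance counted by next-generation sequencing.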
Sequence,log2 fold change of degron read counts [1],log2 fold change of degron read counts [2],log2 fold change of degron read counts [3],log2 fold change of degron read counts (compound: thalidomide)
"LKCNQCGFCCTQKGNLLRHIKL [46L_47K_49N_50Q_52G_53F_54C_55C_67L_, Q9UKT9]",-2.31,-2.82,-2.5,-1.52
"LFCEICGFDCTQKGNLLRHIKL [46L_47F_49E_50I_52G_53F_54D_55C_67L_, Q9UKT9]",-1.8,-2.4,-2.23,-1.77
"FICNQCGACFTQKGNLLRHIKL [46F_47I_49N_50Q_52G_53A_54C_55F_67L_, Q9UKT9]",-2.25,-1.71,-0.536,-1.25
"FKCPICGHAFTQKGNLLRHIKL [46F_47K_49P_50I_52G_53H_54A_55F_67L_, Q9UKT9]",-2.73,-2.8,-3.02,-2
"FHCPICGHWFTQKGNLLRHIKL [46F_47H_49P_50I_52G_53H_54W_55F_67L_, Q9UKT9]",-1.67,-2.48,-1.12,-1.62
"FYCEICGAGFTQKGNLLRHIKL [46F_47Y_49E_50I_52G_53A_54G_55F_67L_, Q9UKT9]",3.64,3.17,2.39,0.707
"FECEICGAGFTQKGNLLRHIKL [46F_47E_49E_50I_52G_53A_54G_55F_67L_, Q9UKT9]",1.97,-1.47,0.9,1.53
"FLCEICGAGFTQKGNLLRHIKL [46F_47L_49E_50I_52G_53A_54G_55F_67L_, Q9UKT9]",2.55,-0.336,1.28,0.798
"FWCEICGAGFTQKGNLLRHIKL [46F_47W_49E_50I_52G_53A_54G_55F_67L_, Q9UKT9]",3.64,2.88,1.29,-0.285
"FQCEICGAGFTQKGNLLRHIKL [46F_47Q_49E_50I_52G_53A_54G_55F_67L_, Q9UKT9]",2.81,1.87,1.48,3.09
"FGCEICGAGFTQKGNLLRHIKL [46F_47G_49E_50I_52G_53A_54G_55F_67L_, Q9UKT9]",2.12,0.308,1.02,-0.108
"FGCNICGALFTQKGNLLRHIKL [46F_47G_49N_50I_52G_53A_54L_55F_67L_, Q9UKT9]",-0.269,0.462,1.6,-0.293
"FTCEICGRVFTQKGNLLRHIKL [46F_47T_49E_50I_52G_53R_54V_55F_67L_, Q9UKT9]",-2.27,-1.55,-0.702,-0.137
"FRCPICGRLFTQKGNLLRHIKL [46F_47R_49P_50I_52G_53R_54L_55F_67L_, Q9UKT9]",-1.83,-0.827,0.758,0.687
"FDCPICGRMFTQKGNLLRHIKL [46F_47D_49P_50I_52G_53R_54M_55F_67L_, Q9UKT9]",-0.392,-0.463,1.09,1.7
"FRCNQCGHRFTQKGNLLRHIKL [46F_47R_49N_50Q_52G_53H_54R_55F_67L_, Q9UKT9]",-2.19,-2.67,-2.63,-2.17
"FKCEVCGACFTQKGNLLRHIKL [46F_47K_49E_50V_52G_53A_54C_55F_67L_, Q9UKT9]",-0.0189,-2.37,-2.27,-0.751
"FCCEVCGACFTQKGNLLRHIKL [46F_47C_49E_50V_52G_53A_54C_55F_67L_, Q9UKT9]",2.54,2.27,2.88,2.26
"FNCEVCGACFTQKGNLLRHIKL [46F_47N_49E_50V_52G_53A_54C_55F_67L_, Q9UKT9]",2.1,0.177,0.1,-0.55
"FECEVCGACFTQKGNLLRHIKL [46F_47E_49E_50V_52G_53A_54C_55F_67L_, Q9UKT9]",0.0523,-1.58,1.91,2.18
"FWCEVCGACFTQKGNLLRHIKL [46F_47W_49E_50V_52G_53A_54C_55F_67L_, Q9UKT9]",3.64,3.77,2.8,1.25
"FHCEVCGACFTQKGNLLRHIKL [46F_47H_49E_50V_52G_53A_54C_55F_67L_, Q9UKT9]",2.22,2.25,1.49,0.274
"FDCEVCGACFTQKGNLLRHIKL [46F_47D_49E_50V_52G_53A_54C_55F_67L_, Q9UKT9]",0.736,-1.47,0.552,-0.0895
"FGCEVCGACFTQKGNLLRHIKL [46F_47G_49E_50V_52G_53A_54C_55F_67L_, Q9UKT9]",3.58,2.6,1.86,0.497
"FACEVCGACFTQKGNLLRHIKL [46F_47A_49E_50V_52G_53A_54C_55F_67L_, Q9UKT9]",3.76,2.16,1.45,0.401
"FFCEVCGACFTQKGNLLRHIKL [46F_47F_49E_50V_52G_53A_54C_55F_67L_, Q9UKT9]",3.55,3.51,2.56,1.24
"LECNQCGFWCTQKGNLLRHIKL [46L_47E_49N_50Q_52G_53F_54W_55C_67L_, Q9UKT9]",-1.99,-1.69,-1.79,-1.63
"FYCDICGAVFTQKGNLLRHIKL [46F_47Y_49D_50I_52G_53A_54V_55F_67L_, Q9UKT9]",2.92,2.45,1.34,-1.18
